The assay deals with MDA-MB-468 breast. Briefly: NCI-60 one-dose screen, 48 h (100 = growth as untreated, 0 = no growth, -100 = all killed). Conditions: 10 µM unless noted.

Values joined by “and” are separate entries in the source; they are usually repeats but may differ in a detail not shown here. Identical values can stand only once. About 83,000 compounds went through this panel and 20% of them were active in at least one assay; those are over-represented in the sample as a whole.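 Interpretation: 100, growth as untreated; towards 0, rising growth inhibition; 0, no net growth; 0 to -100, cell death. Compounds scoring below 10 were considered active.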 Values without a mark were called inactive. Active and inactive are the calls of the source.

For `Nc1nc(N)c(N=Nc2ccc(C(=O)O)cc2)c(N)n1`, the growth is 114%.

For `O=C(NNc1ccc(-c2ccccc2)nn1)c1ccccc1`, the growth is 103%.

Turning to `CC(C)N1CCN(Cc2ccc3c(NNC(=O)c4ccccc4)nc4cc(F)ccc4n23)CC1`, the growth was -14.3% (active).

Turning to `COc1cccc(CC(C)=C(c2ccc(OCCCN(C)C)cc2)c2ccc(OCCCN(C)C)cc2)c1`, the growth was -83.4% (active).

Consider `O=C(/C=C/c1ccc[nH]1)c1ccc(-n2ccc(C(F)(F)F)n2)cc1`, for which the growth is 90.3%.

In the case of `CCCCN1C(=O)/C(=c2\sc3n(c2=O)NC2C(N=3)N(CC)C(=O)N2CC)c2ccccc21` (stereo unspecified), the growth was 14.3%.

For `CCCNCCC(C)=O`, the growth was 127%.

In the case of `O=C1c2c(O)cc(O)cc2O[C@@H](c2ccc(O)cc2)[C@@H]1c1c(O)cc(O)c2c(=O)cc(-c3ccc(O)c(O)c3)oc12`, the growth is 113%.

In the case of `Cc1ccc(-c2nc(-c3cn(C)c4ncccc34)cs2)cc1`, the growth was -50.2% [100 µM] (active).

For `Oc1ccc(Cc2ccccc2)c2cccnc12`, the growth was -21.1% (active).

With `Cc1cc(CC(C)CC(C)(C)C)n(O)c(=O)c1` (stereo unspecified) (tested in a mixture with another compound), the growth was -7.41% (active).

For `CCOC(=O)C1=CC(=O)CC(C)(C)O1`, the growth was 117% and 108%.

In the case of `COc1ccc2c(c1)C(=O)c1c-2c(OCCN(C)C)nc2ccccc12`, the growth was 44.8%.

For the compound `CCNCCNc1cc(-c2ccc(Cl)cc2)c(C#N)c2nc3ccccc3n12`, the growth was -45.3% (active).

As to `Cc1ccc(Cc2cnc(NC(=O)/C=C/c3ccc(C)o3)s2)cc1`, the growth was -0.221% (active).

For the compound `NC(=O)c1nc2c([nH]c1=O)CCCC2`, the growth is 95%.

Turning to `COc1cc(CNC(=O)C2CSC3(C)c4ccccc4C(=O)N23)cc(OC)c1OC` (stereo unspecified), the growth is 89.6%.

In the case of `COc1cc2c(-c3nc4cc(Cl)c(F)cc4s3)cc(=O)oc2c(C)c1OC`, the growth was -58.7% (active).

`CC(=O)NCC1c2c(n(C)c3c(Cl)c(Cl)ccc23)C(=O)NC1(C)C` (stereo unspecified): the growth was 109%.

As for `C#CC(=O)N(c1ccc(OC)cc1OC)C(C(=O)NCC(=O)OCC)c1cccs1` (stereo unspecified), the growth was 20.2%.

On to `CC(=O)c1cccc(OC(=O)c2ccccc2)c1`, for which the growth was 104%.

As to `O=C(Nc1ccc(F)cc1)c1cc2ccccc2cc1O`, the growth is 60.8%.

In the case of `O=C(COc1ccc(-c2nc3ccccc3[nH]2)cc1)N=Nc1c(O)[nH]c2ccc(Cl)cc12`, the growth was 89.7%.

On to `O=C1CCC(N2C(=O)c3cccc(NCCCCCCOc4ccc(Nc5nccc(Nc6ccccc6)n5)cc4)c3C2=O)C(=O)N1` (stereo unspecified), for which the growth is 49.3%.

In the case of `CC[C@]12C=CCN3CC[C@@]4(c5ccc(OC)cc5N(C)[C@H]4[C@@](O)(C(=O)OC)[C@@H]1OC(=O)CCCN1CCOCC1)[C@@H]32`, the growth was 108%.

Consider `O=C(O)COc1ccc(Cl)c(Cl)c1`, for which the growth is 99.5%.

Turning to `S=c1[nH]ccn1-c1ccccc1Cl`, the growth was 103%.

In the case of `CN(c1ccc(Br)cc1)S(=O)(=O)c1ccc(-c2cnc(C3CC3)o2)cc1`, the growth is 11.7%.

Regarding `NC(=O)c1c(NC(=O)c2ccccc2)sc2c1CCC(=O)C2`, the growth is -5.34% (active).

Take `COc1cccc(C(=O)NNC(=O)c2cccc3ccccc23)c1`: the growth is 111%.

Consider `Cc1nc2sc(C(=O)Nc3ccccc3)c(N)c2cc1C(O)c1ccccc1` (stereo unspecified), for which the growth is 3.45% (active).

With `COc1ccc2[nH]cc(C(c3ccc(Cl)cc3)N3CCCC3)c2c1` (stereo unspecified), the growth was 84%.

As to `CC(C)(C)n1cc(-c2ccnc(NCCCNS(=O)(=O)c3ccc(Br)cc3)c2)c(-c2cccc(O)c2)n1`, the growth is 3.51% (active).

For the compound `O=S(=O)(NCCCNc1nccc(-c2c(-c3cccc(O)c3)nc3occn23)n1)c1ccc(Cl)cc1`, the growth is 105%.

With `N[C@@H](Cc1ccccc1)[C@@H](O)C(=O)NCc1ccc(F)cc1`, the growth was 114%.

For the compound `Cc1ccc(C)c(S(=O)(=O)NC2c3ccccc3Oc3ccccc32)c1`, the growth was 85%.

Take `CCCCC1=C(Br)C(=O)c2nc(C)ccc2C1=O`: the growth is 92.6%.

On to `COC(=O)c1ccc(CSc2nnc(-c3ccncc3)o2)cc1`, for which the growth was 115%.

Take `CN(C)CCNc1cccc2sc3ccc(O)cc3c(=O)c12`: the growth was 28.1%.

For the compound `Cc1ccc(C(c2c(O)c3cc(Br)ccc3[nH]c2=O)c2c(O)c3cc(Br)ccc3[nH]c2=O)cc1`, the growth was 94.7%.

For `COc1ccc(C/C(C)=C(\c2ccc(Cl)cc2)c2ccc(OCCN3CCCCC3)cc2)cc1`, the growth is 98.2%.

For the compound `COc1ccc(/C=C2\COc3ccc(O)c(O)c3C2=O)cc1OC`, the growth was -22.8% (active).

`CCCCCCCCN(CCCCCCCC)CCCCCCCCCN1CCCc2cc(OC)ccc21`: the growth is 61.8%.

For `CCOc1ccc(/C=N/Nc2cc(C)nc3ccc(Cl)cc23)cc1`, the growth is -9.24% (active).

For the compound `Cc1ccsc1-c1ccc2c(c1)COC2(CCCN(C)C)c1ccc(F)cc1` (stereo unspecified), the growth is -8.34% (active).

As to `CC(C)=C(NC(=O)c1ccccc1)C(=O)O`, the growth was 88.5%.

Take `COc1ccc(-c2nc3c(c(-c4ccccc4)nn3-c3ccccc3)c(-c3ccc(N4CCN(C)CC4)cc3)c2C#N)cc1`: the growth is 79.2%.

Turning to `COc1ccc(/C=C/C(=O)c2c(O)c(C)c(O)c3c2OC2=CC(O)=C(C(C)=O)C(=O)[C@]23C)cc1`, the growth is -40.1% (active).

Regarding `COc1nc2c(c(=O)[nH]1)C(c1ccc(Oc3ccnc4cc(Cl)ccc34)c(OC)c1)C=C(c1cc(OC)c(OC)c(OC)c1)N2` (stereo unspecified), the growth is 92.1%.

For `CN1CCN(CCNC(=O)c2cccc(CN3c4cccc5c4C(=Cc4cccnc43)N(C)C5=O)c2)CC1`, the growth was 24.4%.

Regarding `Nc1ccc(N2CCOCC2)cc1`, the growth is 96.9%.

As for `CCn1c(SCC(=O)Nc2cccc(C(=O)/C=C/c3ccc(Br)cc3)c2)nc2ccccc2c1=O`, the growth was 86.6%.

Consider `Cc1nn(Cc2ccccc2)cc1C(=O)Nc1sc2c(c1C(N)=O)CCC(=O)C2`, for which the growth is 47.2%.

For `CCN1CCN(Cc2ccc(NC(=O)Nc3nc4ccc(Oc5ccnc(C(=O)NC)c5)cc4s3)cc2C(F)(F)F)CC1`, the growth was -66.3% (active).

Turning to `O=C(CCl)N(C1CCCCC1)C1CCCCC1`, the growth was 91.5%.

On to `O=C1CSc2ccccc2N1`, for which the growth was 112%.

On to `Clc1cccc(Nc2nc(Nc3cnc4ccccc4c3)c3[nH]cnc3n2)c1`, for which the growth was 86%.

`CCSc1ccc(C2C(Br)C(=O)N2c2cc(OC)c(OC)c(OC)c2)cc1` (stereo unspecified): the growth is 27.7%.

Consider `CCCCCCNc1nc(N2CCOCC2)c2[nH]c(NCCCCCC)nc2n1`, for which the growth was -76.7% (active).

Consider `COc1cccc(CNC(=O)c2cccc(C3CC(=O)c4c(cc(OC)c(OC)c4OC)O3)c2)c1` (stereo unspecified), for which the growth was 20.5%.

As for `CC1C(c2ccccc2)OCCN1C(=S)Nc1ccc(S(=O)(=O)N2CCCCC2)cc1` (stereo unspecified), the growth is 80.4%.

With `CCc1c(Cl)nc(N)nc1Nc1ccc(C)c(C)c1`, the growth was 83.2%.

Consider `COc1cc2cc(Oc3ccc(NC(=O)c4cccc(C(F)(F)F)c4)cc3)c(C)nc2cc1OCCN(C)C`, for which the growth was 81.5%.

On to `O=C(O)c1ccc2c(c1)C(=O)N(Cc1ccccc1)C2=O`, for which the growth was 96.2%.

For the compound `CN(C)CCSC1=Nc2ccc(Cl)cc2C(c2ccccc2Cl)N(C)C1` (stereo unspecified), the growth is 58.4%.

With `O=P(O)(O)OCC(O)CO` (stereo unspecified), the growth was 100%.

`Nc1[nH]nc2nc(-c3ccccc3)n3c4ccccc4nc3c12`: the growth was 88.7%.

Take `CC1(C)CC2=C3C=C[C@@H]4[C@@]5(C)CC[C@H](O)C(C)(C)[C@@H]5CC[C@@]4(C)[C@]3(C)CC[C@@]2(C(=O)O)CC1=O`: the growth was 81.4%.

Take `CCOP(=O)(NC(c1ccccc1)c1ccccc1)OCC`: the growth was 104%.

As for `O=C(Nc1ccc(Cl)c(C(F)(F)F)c1)Nc1ccc2oc(=O)ccc2c1`, the growth was 24.8%.

In the case of `COc1ccc(C(=O)C2=CC(=O)C(=O)C2)cc1OC`, the growth was 108%.

For the compound `CC(=O)c1cc2ccccc2o1`, the growth was 109%.

In the case of `COc1ccc(-c2cn3c(ccc4ccccc43)n2)cc1`, the growth is 108%.

With `N#Cc1c(-c2cccs2)cc(-c2cnccn2)nc1SCC(=O)c1ccc(F)cc1`, the growth is 101%.

For `O=C1/C(=C/c2ccc(Cl)cc2)COc2ccc(O)c(O)c21`, the growth was -15.3% (active).

For the compound `Nc1c(Br)cc(Br)c2c1[nH]c(=O)c1ccccc12`, the growth was -20.4% (active).

Consider `OCCCC1CCN(C(Cc2ccccc2)c2ccccc2)CC1` (stereo unspecified), for which the growth is 95.2%.

Regarding `COc1ccc(C(=O)NC(=O)Nc2ccc3c(c2)NC(=O)/C3=C\c2[nH]c(C)c(C(=O)O)c2C)c(F)c1`, the growth was 12.3%.

On to `O=NN(CC(=O)NNc1ccccc1)CC(=O)NNc1ccccc1`, for which the growth is 77.7%.

For `Cc1nc(-c2cc3ccccc3c(N3CCN(C)CC3)n2)cs1`, the growth is 87%.

As to `C=C1C(=O)O[C@H]2[C@H]1CC/C(Cn1cc(-c3ccccc3)nn1)=C\CC[C@@]1(C)O[C@@H]21`, the growth was -38.5% (active).
